Laboratory results reported in ChEMBL document CHEMBL3988442, “University of Dundee, Small-Polar-MMV Screening Library” (2021).
For some assays here: Results with a measured potency or affinity are listed apart.

Assays:
Set-up in all cases: scale not given: direction of the effect not stated beside the values
[1] = target: Protein translocase subunit SecA (Escherichia coli (strain K12)) (UniProt P10408); assay: Assay to Identify E. coli SecA ATPase Inhibitors; format: functional; details: 30 µM
Chain of Protein translocase subunit SecA (Escherichia coli (strain K12)) (P10408 whole entry): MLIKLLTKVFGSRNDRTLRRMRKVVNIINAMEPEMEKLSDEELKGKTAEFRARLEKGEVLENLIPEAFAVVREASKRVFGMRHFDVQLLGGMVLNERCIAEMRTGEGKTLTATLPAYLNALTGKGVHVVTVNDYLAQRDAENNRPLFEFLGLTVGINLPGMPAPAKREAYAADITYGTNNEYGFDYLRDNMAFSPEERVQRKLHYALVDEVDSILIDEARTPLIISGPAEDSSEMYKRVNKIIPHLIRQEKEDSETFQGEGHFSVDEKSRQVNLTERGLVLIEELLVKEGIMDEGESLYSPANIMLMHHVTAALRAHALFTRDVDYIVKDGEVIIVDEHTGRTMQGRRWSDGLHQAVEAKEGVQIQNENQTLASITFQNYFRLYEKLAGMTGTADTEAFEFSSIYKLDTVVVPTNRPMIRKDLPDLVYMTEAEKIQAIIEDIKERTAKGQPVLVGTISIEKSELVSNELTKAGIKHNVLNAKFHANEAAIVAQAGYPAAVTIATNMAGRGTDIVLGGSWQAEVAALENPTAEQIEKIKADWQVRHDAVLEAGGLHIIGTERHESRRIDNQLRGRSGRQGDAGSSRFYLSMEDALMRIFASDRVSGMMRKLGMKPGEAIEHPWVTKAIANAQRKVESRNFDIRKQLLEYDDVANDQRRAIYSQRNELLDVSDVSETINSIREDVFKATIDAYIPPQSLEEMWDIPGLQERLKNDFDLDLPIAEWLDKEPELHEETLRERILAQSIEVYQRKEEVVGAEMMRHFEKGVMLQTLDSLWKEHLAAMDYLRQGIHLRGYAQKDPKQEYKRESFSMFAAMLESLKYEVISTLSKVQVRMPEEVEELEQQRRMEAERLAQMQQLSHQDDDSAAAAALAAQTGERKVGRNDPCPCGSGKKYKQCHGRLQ

[2] = target: T1, Ubiquitin-activating enzyme e1, putative (Leishmania donovani (strain BPK282A1)) (UniProt E9BSI1); assay: Leishmania donovani Ubiquitin Activating Enzyme (LdE1); format: functional; details: 30 µM
T1 sequence (whole entry): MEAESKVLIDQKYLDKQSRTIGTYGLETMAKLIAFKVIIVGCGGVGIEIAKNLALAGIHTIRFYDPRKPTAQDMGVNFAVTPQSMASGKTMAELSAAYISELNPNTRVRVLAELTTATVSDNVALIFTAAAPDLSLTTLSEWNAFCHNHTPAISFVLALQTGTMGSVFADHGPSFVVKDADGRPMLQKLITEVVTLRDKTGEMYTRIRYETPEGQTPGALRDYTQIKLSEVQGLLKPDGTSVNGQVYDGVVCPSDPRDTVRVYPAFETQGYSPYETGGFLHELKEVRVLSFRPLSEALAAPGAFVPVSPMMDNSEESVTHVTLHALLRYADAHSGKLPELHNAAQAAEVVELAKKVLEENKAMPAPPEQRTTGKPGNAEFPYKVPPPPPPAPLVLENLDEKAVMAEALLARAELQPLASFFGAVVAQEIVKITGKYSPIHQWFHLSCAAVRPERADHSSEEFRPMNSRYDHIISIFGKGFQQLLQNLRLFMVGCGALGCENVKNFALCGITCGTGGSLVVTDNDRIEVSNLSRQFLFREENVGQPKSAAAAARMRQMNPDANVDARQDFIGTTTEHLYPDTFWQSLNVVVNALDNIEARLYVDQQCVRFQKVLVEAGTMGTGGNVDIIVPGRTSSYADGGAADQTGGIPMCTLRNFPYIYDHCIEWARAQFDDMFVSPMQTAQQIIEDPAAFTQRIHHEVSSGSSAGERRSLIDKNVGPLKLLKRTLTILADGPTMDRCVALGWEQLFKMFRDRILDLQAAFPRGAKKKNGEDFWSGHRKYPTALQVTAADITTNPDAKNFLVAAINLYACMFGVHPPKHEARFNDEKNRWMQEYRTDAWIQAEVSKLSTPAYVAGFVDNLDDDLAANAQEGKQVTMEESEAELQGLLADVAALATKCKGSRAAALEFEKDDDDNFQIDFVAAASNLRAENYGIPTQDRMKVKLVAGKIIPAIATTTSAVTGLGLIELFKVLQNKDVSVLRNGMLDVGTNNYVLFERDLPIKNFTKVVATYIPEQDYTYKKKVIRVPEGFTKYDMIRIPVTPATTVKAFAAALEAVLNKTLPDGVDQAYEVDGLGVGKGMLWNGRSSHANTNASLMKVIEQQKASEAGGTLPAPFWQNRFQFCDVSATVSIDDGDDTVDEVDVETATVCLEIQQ

[3] = target: AMP-activated protein kinase, AMPK (Homo sapiens) (UniProt P54646+O43741+P54619+Q9UGJ0+Q9Y478+Q13131+Q9UGI9); assay: AMP-dependent Kinase enzyme assay. An in vitro enzyme assay that detects ADP turnover that is directly proportional to AMPK activity. This uses naive AMPK that is activated during the assay with MK-8722; format: functional; details: 30 µM
[4] = target: Sialic acid-binding Ig-like lectin 9 (Homo sapiens) (UniProt Q9Y336); assay: Hs-Siglec9 ALPHAscreen SOP 20170721; details: 10 µM
Chain of Sialic acid-binding Ig-like lectin 9 (Homo sapiens) (Q9Y336 whole entry): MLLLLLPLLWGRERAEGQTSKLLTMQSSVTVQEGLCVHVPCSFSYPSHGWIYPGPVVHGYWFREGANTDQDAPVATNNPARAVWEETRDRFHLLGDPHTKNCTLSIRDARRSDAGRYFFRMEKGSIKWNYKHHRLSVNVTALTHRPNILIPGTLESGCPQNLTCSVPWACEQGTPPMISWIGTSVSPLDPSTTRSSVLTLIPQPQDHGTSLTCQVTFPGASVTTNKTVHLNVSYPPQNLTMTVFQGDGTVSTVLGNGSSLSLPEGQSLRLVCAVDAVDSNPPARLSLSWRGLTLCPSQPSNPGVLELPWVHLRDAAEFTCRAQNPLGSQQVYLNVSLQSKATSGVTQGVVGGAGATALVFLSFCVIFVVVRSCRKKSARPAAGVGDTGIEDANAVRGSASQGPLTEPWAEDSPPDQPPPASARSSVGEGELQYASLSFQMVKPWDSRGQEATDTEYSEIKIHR

[5] = system: Trypanosoma cruzi; assay: Trypanosoma cruzi phosphomannomutase and mannose-1-phosphate guanylyltransferase assay; format: functional; details: 10 µM
[6] = target: T2, Arginase-2, mitochondrial (Homo sapiens) (UniProt P78540); assay: in vitro enzyme assay to detect the production of urea directly proportional to the activity of Arginase II; format: functional; details: 33.3 µM; note: in the data most compounds retested in dose-response had high values
T2 sequence (whole entry): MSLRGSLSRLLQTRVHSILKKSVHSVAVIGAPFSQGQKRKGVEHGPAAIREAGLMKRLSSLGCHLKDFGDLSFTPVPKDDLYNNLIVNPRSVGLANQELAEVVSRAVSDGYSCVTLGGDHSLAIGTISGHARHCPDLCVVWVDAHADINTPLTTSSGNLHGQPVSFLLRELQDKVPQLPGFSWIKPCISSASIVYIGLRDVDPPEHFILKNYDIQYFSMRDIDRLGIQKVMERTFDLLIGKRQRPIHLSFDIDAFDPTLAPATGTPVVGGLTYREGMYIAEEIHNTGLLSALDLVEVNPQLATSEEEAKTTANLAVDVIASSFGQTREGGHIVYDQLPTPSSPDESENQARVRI

[7] = target: T3, Proteasome subunit beta (Trypanosoma cruzi) (UniProt O96673); assay: Trypanosoma cruzi proteasome chymotrypsin-like activity (TcProtChymo) assay.; note: in the data most compounds retested in dose-response had high values; format: functional; details: 9.37 µM
T3 sequence (whole entry): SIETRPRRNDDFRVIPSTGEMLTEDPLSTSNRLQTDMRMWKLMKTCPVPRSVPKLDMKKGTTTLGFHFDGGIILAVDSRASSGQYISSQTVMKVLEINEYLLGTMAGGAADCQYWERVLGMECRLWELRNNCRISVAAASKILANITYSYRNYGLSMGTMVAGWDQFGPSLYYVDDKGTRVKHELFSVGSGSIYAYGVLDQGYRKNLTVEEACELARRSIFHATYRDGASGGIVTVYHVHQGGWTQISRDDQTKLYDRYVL

[8] = organism: Homo sapiens; assay: To identify inhibition of the IFN signalling (Jak-Stat) pathway via expression of an eGFP reporter gene under the control of an IFN-stimulated response element (ISRE) containing MxA promoter.; format: functional; details: 30 µM
[9] = target: T4, Tyrosyl-tRNA synthetase, putative (Trypanosoma cruzi (strain CL Brener)) (UniProt Q4DSP6); assay: Trypanosoma cruzi tyrosyl tRNA synthetase (TcYRS) _High Tyrosine SOP; format: functional; details: 30 µM; note: in the data most compounds retested in dose-response had high values
T4 sequence (whole entry): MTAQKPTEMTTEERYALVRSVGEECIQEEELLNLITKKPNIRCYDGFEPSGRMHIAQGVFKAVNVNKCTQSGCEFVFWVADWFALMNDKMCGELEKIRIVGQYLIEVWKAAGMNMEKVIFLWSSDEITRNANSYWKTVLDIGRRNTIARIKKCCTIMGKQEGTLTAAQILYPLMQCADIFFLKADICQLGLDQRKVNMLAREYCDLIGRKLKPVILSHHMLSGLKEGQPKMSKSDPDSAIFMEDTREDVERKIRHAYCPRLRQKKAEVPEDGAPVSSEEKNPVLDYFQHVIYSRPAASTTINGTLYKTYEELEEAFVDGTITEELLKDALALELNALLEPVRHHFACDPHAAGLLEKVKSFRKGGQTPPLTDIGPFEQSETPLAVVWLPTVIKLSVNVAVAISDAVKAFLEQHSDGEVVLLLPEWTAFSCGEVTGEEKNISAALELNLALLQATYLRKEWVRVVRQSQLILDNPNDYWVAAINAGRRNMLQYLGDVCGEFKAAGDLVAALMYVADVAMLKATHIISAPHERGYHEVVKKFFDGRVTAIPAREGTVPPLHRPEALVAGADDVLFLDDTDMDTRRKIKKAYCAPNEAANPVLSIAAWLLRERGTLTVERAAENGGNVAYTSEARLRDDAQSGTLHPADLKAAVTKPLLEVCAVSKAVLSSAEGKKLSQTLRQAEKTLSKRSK

[10] = target: T4, Tyrosyl-tRNA synthetase, putative (Trypanosoma cruzi (strain CL Brener)); assay: Trypanosoma cruzi tyrosyl tRNA synthetase (TcYRS) SOP; format: functional; details: 30 µM
[11] = target: Chromo domain-containing protein 1 (Saccharomyces cerevisiae (strain ATCC 204508 / S288c) (Baker's yeast)) (UniProt P32657); assay: ScCHD-1 Enzyme Inhibition Assay; format: functional; details: 30 µM; note: in the data most compounds retested in dose-response had high values
Chain of Chromo domain-containing protein 1 (Saccharomyces cerevisiae (strain ATCC 204508 / S288c) (Baker's yeast)) (P32657 whole entry, the tested form may be a part): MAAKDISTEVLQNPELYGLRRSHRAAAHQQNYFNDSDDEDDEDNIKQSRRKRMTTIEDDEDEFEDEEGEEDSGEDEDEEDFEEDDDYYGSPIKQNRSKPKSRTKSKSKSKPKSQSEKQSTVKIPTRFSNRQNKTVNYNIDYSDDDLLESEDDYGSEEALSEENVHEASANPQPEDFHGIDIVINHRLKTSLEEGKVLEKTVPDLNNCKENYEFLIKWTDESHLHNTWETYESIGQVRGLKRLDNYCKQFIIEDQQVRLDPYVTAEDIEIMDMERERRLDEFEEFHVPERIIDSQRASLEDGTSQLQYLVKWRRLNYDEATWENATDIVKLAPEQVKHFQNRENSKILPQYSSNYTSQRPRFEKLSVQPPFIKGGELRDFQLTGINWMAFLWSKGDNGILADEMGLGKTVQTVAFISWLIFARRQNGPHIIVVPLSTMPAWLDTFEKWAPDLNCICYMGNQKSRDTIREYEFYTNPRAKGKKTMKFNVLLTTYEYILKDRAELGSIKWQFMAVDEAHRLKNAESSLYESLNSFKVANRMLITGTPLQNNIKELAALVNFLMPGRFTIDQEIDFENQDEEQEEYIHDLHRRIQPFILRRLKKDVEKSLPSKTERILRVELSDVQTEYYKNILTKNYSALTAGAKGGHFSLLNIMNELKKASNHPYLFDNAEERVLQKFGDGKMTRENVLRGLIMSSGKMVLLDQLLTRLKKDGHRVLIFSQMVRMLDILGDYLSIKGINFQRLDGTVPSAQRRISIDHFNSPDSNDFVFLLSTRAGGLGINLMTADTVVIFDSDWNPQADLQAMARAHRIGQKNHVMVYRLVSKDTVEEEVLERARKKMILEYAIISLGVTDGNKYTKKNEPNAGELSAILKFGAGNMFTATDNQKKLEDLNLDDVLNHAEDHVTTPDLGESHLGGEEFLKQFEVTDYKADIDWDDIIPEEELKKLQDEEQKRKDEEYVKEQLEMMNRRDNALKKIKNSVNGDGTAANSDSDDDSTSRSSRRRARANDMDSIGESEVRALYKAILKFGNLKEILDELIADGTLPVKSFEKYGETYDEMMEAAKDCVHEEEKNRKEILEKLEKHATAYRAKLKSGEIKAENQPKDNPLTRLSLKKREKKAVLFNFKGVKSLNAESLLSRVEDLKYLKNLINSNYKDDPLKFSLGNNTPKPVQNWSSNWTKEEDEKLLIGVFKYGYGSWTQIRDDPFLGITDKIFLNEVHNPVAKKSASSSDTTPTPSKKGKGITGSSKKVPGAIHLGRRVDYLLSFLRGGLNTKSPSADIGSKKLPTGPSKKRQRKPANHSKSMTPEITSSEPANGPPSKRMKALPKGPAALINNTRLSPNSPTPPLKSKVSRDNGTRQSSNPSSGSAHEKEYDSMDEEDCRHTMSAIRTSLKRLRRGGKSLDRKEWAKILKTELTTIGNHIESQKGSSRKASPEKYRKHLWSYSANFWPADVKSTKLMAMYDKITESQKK

SMILES | Percent Effect [1] [%] | Percent Effect [2] [%] | Percent Effect [3] [%] | Percent Effect [4] [%] | Percent Effect [5] [%] | Percent Effect [6] [%] | Percent Effect [7] [%] | Percent Effect [8] [%] | Percent Effect [9] [%] | Percent Effect [10] [%] | Percent Effect [11] [%]
CC(C)Cc1cc(NC(=O)c2ccc(=O)[nH]n2)n(C)n1 | -8.11 | 18.2 | -1.51 | 12.1 | 3.75 | 2.85 | 4.73 | 0.756 | 8.74 | 24.4 | -11.8
O=C(NCc1nnc2ccccn12)N1CCc2sccc2C1 | -3.42 | -6.33 | 6.9 | 2.84 | -1.33 | 1.94 | 7.89 | 11.1 | 2.08 | 7.59 | -7.88
C=Cn1ncc(CN2C[C@@H]3CCCN3C[C@@H]2Cc2ccccc2)c1C | -3.58 | 4.05 | 3.48 | 4.39 | 2.37 | 0.696 | 11.2 | 26.4 | 6.45 | 14.3 | -13
COc1ccccc1CNC(=O)N1CCCC(NS(C)(=O)=O)C1 (configuration not stated) | -6.57 | -15.6 | -5.52 | -17.1 | -3.82 | -2.74 | 12.8 | 24 | -25.7 | 7.06 | -22.9
O=C(NCc1ccc(-n2cncn2)nc1)c1ccoc1 | -8.93 | 0 | -18.3 | 31.6 | 11.6 | -10.4 | 0.901 | 3.65 | 4.43 | 18.5 | -15.1
CN(C)CC1CN(CCOc2cccc(C#N)c2)CCO1 (configuration not stated) | -2.7 | -5.26 | -2.16 | -5.38 | -4.95 | 5.75 | -8.71 | -3.58 | 1.48 | 3.7 | 4.04
CCc1nnc2n1CCN(Cc1ccc3c(c1)OCCO3)C2 | 0.332 | 18.9 | -5.31 | -8.03 | -3.06 | 1.29 | 7.9 | 28.3 | 2.97 | 13.4 | -0.119
COc1ccc(F)cc1C(C(=O)O)N1CCSCC1 (configuration not stated) | -2.63 | 8.11 | -2.63 | 20.8 | 1.66 | 18.6 | 6.95 | -10 | 8.6 | 18.5 | -1.27
O=C1CCc2cc(C(=O)NCc3ccc(-n4cncn4)nc3)ccc2N1 | -8 | 8.11 | -0.201 | 4.21 | -5.19 | 0.802 | -4.68 | 10.4 | 4.43 | 1.24 | 23.8
O=C(Cn1ccc2ccc(Br)cc21)NC[C@@H]1CCCN2CCCC[C@H]12 | -9.26 | -4 | 0.939 | -2.99 | -5.5 | -12.8 | 2.03 | 7.57 | 0 | -56.4 | -8.03
COc1ccc(C(=O)NCC(c2cccn2C)N2CCCC2)c(OC)c1 (configuration not stated) | -5.97 | 13 | -5.29 | -1.12 | 1.08 | -1.94 | 18.3 | -21.8 | 6.35 | 11.5 | -8.35
CCN1CCC(CNCc2cc(OC)ccc2OC)C1 (configuration not stated) | -3.32 | 0 | -0.832 | -3.34 | -5.66 | 0.417 | 6.17 | 0.331 | 0.99 | 1.22 | -0.855
CN(C)C(=O)c1ccc(CNC(=O)NCCN(C)C2CCCC2)cc1 | -0.464 | 16.2 | -9.52 | -5.04 | -3.87 | -2.81 | 5.41 | 22.8 | 7.39 | 18.5 | -6.9
CCn1nccc1CNC(=O)C(C)n1cc2c(n1)c(C)nn2C (configuration not stated) | -5.47 | 20 | -7.37 | 0.228 | 0.197 | -11.4 | 10.5 | 2.05 | 5.29 | 12.8 | -12.4
Cc1ccc(NC2CCN(C(=O)COc3cccnc3)CC2)nn1 | -5.07 | 21.5 | -3.6 | -4.99 | -0.923 | -1.94 | 14.1 | 12.9 | 4.17 | 15.2 | -15.5
CCN1CC(C(=O)N2CCC(Oc3ccccc3C)CC2)CC1=O (configuration not stated) | -1.72 | 2.74 | 2.75 | 3.46 | -7.94 | 2 | 8.65 | 7.65 | 3.12 | 21 | -0.203
Cc1nc(C)n(CC2CCCCN2Cc2nnc(C3CC3)o2)n1 (configuration not stated) | 0.312 | 2.6 | 3.13 | 1.14 | 3.37 | 0.712 | 1.69 | 1.94 | 0.971 | 7.32 | -9.02
O=C(NCCN1CCCCCC1=O)c1n[nH]c(=O)c2ccccc12 | -2.33 | 15.6 | 17.8 | -3.89 | -11.1 | 2.13 | 6.42 | 27.5 | -6.8 | 9.76 | -3
CC(=O)N1CCN(Cn2nc(-c3ccc(F)cc3)oc2=O)CC1 | -3.09 | 23.4 | -4.67 | -7.73 | -2.25 | 0.712 | 8.11 | 15 | 9.71 | 21.9 | -10.3
CCC1=N[C@@]2(CC[C@@H]3CN(CC(=O)N(C)C)C[C@@H]32)C(=O)N1CC1CC1 | -0.889 | 6.67 | 3.24 | -0.307 | -6.88 | -12.2 | 17.2 | 4.45 | 0 | 10.3 | -7.25
CCN(c1ccc(C(=O)NCCCN2CCCC2)cc1)S(=O)(=O)CC | -0.13 | 5.26 | -1.17 | -1.94 | -9.83 | -7.1 | 14.1 | -5.53 | 4.25 | 7.79 | -3.78
COc1ncc(NC(=O)Nc2cc(C)ccc2OC)cn1 | -9.27 | 15.6 | -6.73 | -2.77 | 9.57 | 0.645 | 15.3 | 10.7 | 3.17 | 11.5 | -7.83
